TEAD-YAP block – TEAD-YAP interaction inhibition; inhibition, % at 9.12 µM; 1.4% of 640,000 active; HEK-TIYL cells, TEAD-Gal4/YAP UAS-luciferase luminescence; in the data active = inhibition above about 32%
FBW7 act – activators of human E3 ligase FBW7; Q969H0; AlphaScreen FBW7–phospho-cyclin E peptide binding, activator screen; normalized activity (activation), % at 26.1 µM; 0.13% of 650,000 active; in the data active = normalized activity above about 1.9%;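 note: purified mutant Fbw7 with reduced substrate affinity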
GPR151 ag – activates the human receptor GPR151 | Q8TDV0 | PathHunter beta-arrestin GPR151 cells, luminescence | activation, % at 11.2 µM | 1% of 650,000 active; in the data active = activation above about 4.9%
MITF inh – human MITF inhibition, primary screen | AID 1259374 | 0.91% of 650,000 active | O75030 | AlphaScreen MITF homodimerization, bead proximity signal | inhibition, % at 2.6 µM; in the data active = inhibition above about 50%
Target sequence (O75030 whole entry, looked up): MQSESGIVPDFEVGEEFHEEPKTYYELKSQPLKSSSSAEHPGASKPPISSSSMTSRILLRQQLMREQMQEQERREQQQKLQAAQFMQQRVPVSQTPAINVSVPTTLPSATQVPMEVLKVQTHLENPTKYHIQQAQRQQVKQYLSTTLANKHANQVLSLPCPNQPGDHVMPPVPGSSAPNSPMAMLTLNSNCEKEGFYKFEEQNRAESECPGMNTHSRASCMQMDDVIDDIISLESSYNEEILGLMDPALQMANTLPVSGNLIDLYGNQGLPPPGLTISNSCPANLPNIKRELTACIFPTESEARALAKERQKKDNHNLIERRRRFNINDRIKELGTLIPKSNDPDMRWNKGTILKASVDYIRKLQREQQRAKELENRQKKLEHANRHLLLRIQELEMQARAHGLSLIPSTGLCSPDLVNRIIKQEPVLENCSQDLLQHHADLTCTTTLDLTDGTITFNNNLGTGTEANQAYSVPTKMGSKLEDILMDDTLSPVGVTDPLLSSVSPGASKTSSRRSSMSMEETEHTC
GPR151 confirm – human GPR151 activation, confirmation screen; shares compounds with GPR151 ag; GPR151 PathHunter beta-arrestin cells, luminescence, 90 min; % of EA-reagent control over plate median; activation, % at 11.2 µM; 6,700 tested, under 10 active; AID 1508609;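 active = mean percent activation across replicates above the confirmation screen cutoff of 4.91%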
GPR119 ag – counter-screen for GPR151 activators: effect on human GPR119. GPR119 PathHunter beta-arrestin cells, luminescence, 90 min; 0 = compound-well median, 100 = enzyme-acceptor control. AID 1508611. activation, % at 11.2 µM. 0.3% of 6,700 active. shares compounds with GPR151 ag;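 active = mean percent activation in the counterscreen above 29.09%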;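 note: counterscreen on off-target GPR119 to flag nonselective hits from the GPR151 activator screen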
A number is an active result. Compounds with a hit are over-represented: about 3.4% of the library has one in this group of screens.

What do the screens show for `COc1ccc(CCNS(=O)(=O)c2ccc3c(c2)OCCN3C)cc1OC`?
TEAD-YAP block: inactive; FBW7 act: inactive; GPR151 ag: 5.2; MITF inh: inactive; GPR151 confirm: inactive; GPR119 ag: inactive

What do the screens show for `COc1cc2[nH]c(=S)n(C3CC(C)(C)NC(C)(C)C3)c(=O)c2cc1OC`?
TEAD-YAP block: inactive; FBW7 act: inactive; GPR151 ag: 7.2; MITF inh: inactive; GPR151 confirm: inactive; GPR119 ag: inactive

What do the screens show for `O=C(CC(NCCO)C(=O)O)Nc1ccccc1` (centres undefined)?
TEAD-YAP block: inactive; FBW7 act: inactive; GPR151 ag: 6.8; MITF inh: inactive; GPR151 confirm: inactive; GPR119 ag: inactive

Results for Cc1cc(NC(=O)C(C)N(c2ccc(Cl)cc2)S(C)(=O)=O)ccc1Br (centres undefined) ?
TEAD-YAP block: inactive; FBW7 act: inactive; GPR151 ag: 6.4; MITF inh: inactive; GPR151 confirm: inactive; GPR119 ag: inactive

Results for COc1ccccc1NC(=O)Cn1cnc2sc(C(=O)Nc3cc(F)ccc3C)c(C)c2c1=O ?
TEAD-YAP block: inactive; FBW7 act: inactive; GPR151 ag: inactive; MITF inh: inactive

What do the screens show for `CCn1cc(C(=O)Nc2ccc(OC)cc2OC)c(=O)c2ccc(C)nc21`?
TEAD-YAP block: inactive; FBW7 act: inactive; GPR151 ag: inactive; MITF inh: inactive

What do the screens show for `CC(=O)Nc1cccc(N=Cc2cc(Cl)cc(Cl)c2O)c1`?
TEAD-YAP block: inactive; FBW7 act: inactive; GPR151 ag: 5.7; MITF inh: inactive; GPR151 confirm: inactive; GPR119 ag: inactive

How did NS(=O)(=O)c1ccc(CCNC(=O)C(=O)Nc2ccccc2F)cc1 do in these assays?
TEAD-YAP block: inactive; FBW7 act: inactive; GPR151 ag: 7.1; MITF inh: inactive; GPR151 confirm: inactive; GPR119 ag: inactive

Results for O=C1C2C3C=CC(C2C(=O)N1Cc1ccco1)C1C2C(=O)N(Cc4ccco4)C(=O)C2C31 (centres undefined) ?
TEAD-YAP block: inactive; FBW7 act: inactive; GPR151 ag: inactive; MITF inh: inactive

Results for COc1ccc(C)cc1S(=O)(=O)N1CCC(C(=O)Nc2ccc3c(c2)OCO3)CC1 ?
TEAD-YAP block: inactive; FBW7 act: inactive; GPR151 ag: inactive; MITF inh: inactive

What do the screens show for `CC(C)CCN1CCNC(=O)C1CC(=O)NCC1(c2ccccc2)CCOCC1` (centres undefined)?
TEAD-YAP block: inactive; FBW7 act: inactive; GPR151 ag: 6.1; MITF inh: inactive; GPR151 confirm: inactive; GPR119 ag: inactive

Results for CC(C)(C)CC(=O)Nc1ccccc1[N+](=O)[O-] ?
TEAD-YAP block: inactive; FBW7 act: inactive; GPR151 ag: 7.0; MITF inh: inactive; GPR151 confirm: inactive; GPR119 ag: inactive

How did CCOC(=O)CN1C(=O)COc2ccc(Cl)cc21 do in these assays?
TEAD-YAP block: inactive; FBW7 act: inactive; GPR151 ag: 5.6; MITF inh: inactive; GPR151 confirm: inactive; GPR119 ag: inactive

How did CC1=C(C(=O)Nc2c(F)cccc2F)C(c2ccc(N(C)C)cc2)C2=C(CC(C)(C)CC2=O)N1 (centres undefined) do in these assays?
TEAD-YAP block: inactive; FBW7 act: inactive; GPR151 ag: inactive; MITF inh: inactive

How did Cc1ccc(-c2nc3cc(NC(=O)c4cc(Cl)ccc4Cl)ccc3o2)cc1Br do in these assays?
TEAD-YAP block: inactive; FBW7 act: inactive; GPR151 ag: inactive; MITF inh: inactive

What do the screens show for `O=C(NN=C1CCC(c2ccccc2)CC1)c1ccccc1O` (centres undefined)?
TEAD-YAP block: inactive; FBW7 act: inactive; GPR151 ag: inactive; MITF inh: inactive

How did Cc1nnc2n1CCN(C(=O)c1ccccc1N(C)C)CC2 do in these assays?
TEAD-YAP block: inactive; FBW7 act: inactive; GPR151 ag: 5.2; MITF inh: inactive; GPR151 confirm: inactive; GPR119 ag: inactive

Results for COc1ccc(C2=NS(=O)(=O)N(C)C(C(=O)N(C)C3CCCCC3)=C2)cc1 ?
TEAD-YAP block: inactive; FBW7 act: inactive; GPR151 ag: 11; MITF inh: inactive; GPR151 confirm: inactive; GPR119 ag: inactive

How did COc1ccc(CN(C)CC(=O)Nc2ccc(C(N)=O)cc2)c(OC)c1OC do in these assays?
TEAD-YAP block: inactive; FBW7 act: inactive; GPR151 ag: 5.0; MITF inh: inactive; GPR151 confirm: inactive; GPR119 ag: inactive

What do the screens show for `O=C(NCCN1CCOCC1)c1cncc(-c2cccs2)c1`?
TEAD-YAP block: inactive; FBW7 act: inactive; GPR151 ag: 7.3; MITF inh: inactive; GPR151 confirm: inactive; GPR119 ag: inactive

How did COc1cc(/C=N/Nc2nc3nonc3nc2Nc2ccc(Cl)cc2)ccc1O do in these assays?
TEAD-YAP block: inactive; FBW7 act: inactive; GPR151 ag: inactive; MITF inh: inactive

How did COc1cc(/C=C2/N=C(c3ccccc3)NC2=O)cc(OC)c1OC do in these assays?
TEAD-YAP block: inactive; FBW7 act: inactive; GPR151 ag: 5.4; MITF inh: inactive; GPR151 confirm: inactive; GPR119 ag: inactive

What do the screens show for `Cc1c(C(=O)C(=O)NC(C)C)c2ccccc2n1C`?
TEAD-YAP block: inactive; FBW7 act: inactive; GPR151 ag: 6.3; MITF inh: inactive; GPR151 confirm: inactive; GPR119 ag: inactive

What do the screens show for `O=c1nc(SCc2c(F)cccc2Cl)c2c(n1CCCO)CCCC2`?
TEAD-YAP block: inactive; FBW7 act: inactive; GPR151 ag: 5.1; MITF inh: inactive; GPR151 confirm: inactive; GPR119 ag: inactive

What do the screens show for `CC1CCN(S(=O)(=O)c2ccc3[nH]cc(C(=O)NCCc4ccccc4)c(=O)c3c2)CC1`?
TEAD-YAP block: inactive; FBW7 act: inactive; GPR151 ag: inactive; MITF inh: inactive

What do the screens show for `O=C(O)C1CSC(c2ccccc2F)N1` (centres undefined)?
TEAD-YAP block: inactive; FBW7 act: inactive; GPR151 ag: 5.3; MITF inh: inactive; GPR151 confirm: inactive; GPR119 ag: inactive

What do the screens show for `Cc1ccc(C2=NS(=O)(=O)N(C)C(C(=O)NCC(C)C)=C2)cc1`?
TEAD-YAP block: inactive; FBW7 act: inactive; GPR151 ag: inactive; MITF inh: inactive

How did CC(=O)Nc1cccc(NC(=O)c2cccnc2)c1 do in these assays?
TEAD-YAP block: inactive; FBW7 act: inactive; GPR151 ag: inactive; MITF inh: inactive

How did O=C(CN1C(=O)CCC1=O)Nc1ccc(Cl)c(C(F)(F)F)c1 do in these assays?
TEAD-YAP block: inactive; FBW7 act: inactive; GPR151 ag: 6.6; MITF inh: inactive; GPR151 confirm: inactive; GPR119 ag: inactive

Results for COC(=O)c1c(NC(=O)c2ccco2)sc(C(=O)Nc2cccc(C)c2)c1C ?
TEAD-YAP block: inactive; FBW7 act: inactive; GPR151 ag: 6.4; MITF inh: inactive; GPR151 confirm: inactive; GPR119 ag: inactive

Compound activity (PubChem BioAssay)
